Several values for one entry are separate records, joined by “and”; a condition that tells them apart may be missing. Equal values may be shown once. Results filed as inconclusive are left out. Activity calls are given as the source filed them. Calls follow the shape of the dose curve; as a rule, active = well fitted inhibition curve with a large enough effect; inconclusive = small, poorly fitted or top-dose-only effect; inactive = flat fitted curve, though single readings scatter.
% is scaled to controls: 0 for no effect and ±100 for the full control effect.

The test relates to KB-3-1. As to the kind of experiment: Cytotoxic Profiling of Annotated Libraries Using Quantitative High-Throughput Screening (AID 1296008). Also: nearly all actives have a fitted effect of over 60% in size. To be noted: Five cell lines viability, CellTiter-Glo ATP luminescence, 48-72 h; max response: hits give low values. Put shortly:
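Compounds were pin-transferred onto cells and incubated 48 or 72 hr at 37 degree Celsius, 95% humidity. CellTiter-Glo was added, plates sat 10 min at room temperature, then ATP-coupled luminescence was imaged as the viability read-out.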
As for `O=c1n(CC2CO2)c(=O)n(CC2CO2)c(=O)n1CC1CO1` (stereo not given), the max response was 23% (inactive).
Turning to `C[C@H](N)C(=O)N[C@@H](C)P(=O)(O)O`, the max response is -6.78% (inactive).
For `Cc1cccc(Nc2ncccc2C(=O)O)c1C`, the max response was 14.2% (inactive).
As for `COc1ccc(-c2noc(CC(=O)O)c2-c2ccc(OC)cc2)cc1`, the figure is 2.01% (inactive); as for `CCCCC`, 7.19% (inactive).
`CN(C)CCC(O)(c1ccccc1)c1ccccc1Cl` (stereo not given): the max response is 3.32% (inactive).
As for `C[N@+]12CCCC[C@@H]1CCC(=C(c1cccs1)c1cccs1)C2`, the figure is -14.7% (inactive); as for `CCCc1ccc(C(=O)O)cc1`, 8.62% (inactive).
`C=C1[C@@H]2CC[C@@H](C2)C1(C)C`: the max response is -10.2% (inactive).
With `CC1CS(=O)(=O)CCN1/N=C/c1ccc([N+](=O)[O-])o1` (stereo not given), the max response was 1.84% (inactive).
Next, `CC(C)(C)CC(C)(C)c1cc(Cc2cc(C(C)(C)CC(C)(C)C)cc(-n3nc4ccccc4n3)c2O)c(O)c(-n2nc3ccccc3n2)c1`: -2.05% (inactive); H-RKDVY-OH: -14.8% (inactive); `NC(=O)[C@H]1O[C@@H](O)[C@H](O)[C@@H](O)[C@@H]1O`: 4.29% (inactive).
Next, `C[C@@H](O)[C@H]1C(=O)N2C(C(=O)[O-])=C(SC3Cn4cnc[n+]4C3)[C@H](C)[C@H]12` (stereo not given in full): 1.34% (inactive); `COc1ccc2c(c1)OC(C)(C)C(c1ccccc1)C2c1ccc(OCCN2CCCC2)cc1` (stereo not given): -26.5% (inactive).
Consider `C=Cc1c(C)c2cc3nc(cc4[nH]c(cc5nc(cc1[nH]2)C(C)=C5CCC(=O)OC)c(CCC(=O)O)c4C)[C@@]1(C)C3=CC=C(C(=O)OC)[C@H]1C(=O)OC`, for which the max response is -15.7% (inactive).
As to `O=C1NC(=O)[C@H]2[C@@H]1[C@@H]1C=C[C@H]2C1`, the max response is -8.53% (inactive).
In the case of `C=C[C@]1(C)C[C@@H](OC(=O)CSCCN(CC)CC)[C@]2(C)[C@H](C)CC[C@]3(CCC(=O)[C@H]32)[C@@H](C)[C@@H]1O`, the max response is -8.95% (inactive).
Next, `C#C[C@]1(O)CC[C@@H]2[C@H]3CCC4=CC(=O)CC[C@H]4[C@H]3C(=C)C[C@@]21CC`: 1.8% (inactive); `CCCC(=O)O`: 2.03% (inactive); `CC12CCC(C1)C(C)(C)C2=O` (stereo not given): 3.69% (inactive).
As for `NCCCC[C@H](N)C(=O)O`, the figure is 0.45% (inactive); as for `OCl`, 19.8% (inactive).
For `CSCCC(N)C(=O)O` (stereo not given), the max response is 3.08% (inactive).
For the compound `CO[C@@H]1[C@H](OC(=O)/C=C/C=C/C=C/C=C/C(=O)O)CC[C@]2(CO2)[C@H]1[C@@]1(C)O[C@@H]1CC=C(C)C`, the max response is 2% (inactive).
Next, `CCCCCCCCCc1ccc(OCCOCCO)cc1`: -16.4% (inactive); `O=[n+]1ccn([O-])c2ccccc21`: -0.645% (inactive).
Next, `CC(C)N1CCN(c2ccc(OC[C@H]3CO[C@](Cn4cncn4)(c4ccc(Cl)cc4Cl)O3)cc2)CC1`: 0.302% (inactive); `Cn1c(O)c(N=NC(N)=S)c2ccccc21`: 8.19% (inactive).
Next, `O=C(O)c1cc(N=Nc2ccc(O)c(C(=O)O)c2)ccc1O`: -1.02% (inactive); `Cc1cc2nc3c(=O)[nH]c(=O)nc-3n(C[C@H](O)[C@H](O)[C@H](O)COP(=O)(O)OP(=O)(O)OC[C@H]3O[C@@H](n4cnc5c(N)ncnc54)[C@H](O)[C@@H]3O)c2cc1C`: -11% (inactive).
`CCCCCCCCCCCCCC(=O)OCC(COP(=O)([O-])OCC[N+](C)(C)C)OC(=O)CCCCCCCCCCCCC` (stereo not given): the max response is 15.8% (inactive).
Take `CC1=CCC2CC1C2(C)C` (stereo not given): the max response was 16.6% (inactive).
Next, `CN1C(C(=O)Nc2ccccn2)C(=O)c2sc(Cl)cc2S1(=O)=O` (stereo not given): 5.88% (inactive); `CN1C(=O)C[C@@H](C(=O)N[C@@H](Cc2cnc[nH]2)C(=O)N2CCC[C@H]2C(N)=O)NC1=O`: 5.84% (inactive).
As to `C(=C\c1ccncc1)/c1ccccc1`, the max response is 1.91% (inactive) and -0.505% (inactive).
Next, `OC1OC[C@@H](O)[C@H](O)[C@@H]1O` (stereo not given in full): 12.5% (inactive).
As for `CC(C)CCC[C@@H](C)[C@H]1CC[C@H]2[C@@H]3CC[C@@H]4C[C@H](O)CC[C@]4(C)[C@H]3CC[C@]12C`, the figure is -12.6% (inactive); as for `CCC[C@@H]1C[C@@H](C(=O)N[C@@H]([C@H]2O[C@H](SC)[C@H](O)[C@@H](O)[C@H]2O)[C@H](C)Cl)N(C)C1`, 4.39% (inactive); as for `C=C(C)C1CC=C(C)CC1` (stereo not given), 7.51% (inactive).

(Values after PubChem BioAssay (NCATS).)
